In PubChem BioAssay (NCI):
Compounds without any hit were thinned out: in the full panel of roughly 83,000, 20% have a hit.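 Cells were grown in 96-well plates and exposed to the test compound at a single concentration for 48 hours; results are reported as percent growth, with values below 10 considered active.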

What was measured:
Assay in all cases: NCI-60 one-dose screen, 48 h (100 = growth as untreated, 0 = no growth, -100 = all killed)
[1] = system: DU-145 prostate; conditions: 10 µM
[2] = system: K-562 leukemia; conditions: 10 µM
[3] = system: MALME-3M melanoma; conditions: 10 µM
[4] = system: MDA-MB-231 breast; conditions: 10 µM
[5] = system: RXF 393 renal; conditions: 10 µM
[6] = system: SF-268 CNS; conditions: 10 µM
[7] = system: SF-295 CNS; conditions: 10 µM
[8] = system: SF-539 CNS; conditions: 10 µM
[9] = system: UACC-257 melanoma; conditions: 10 µM
[10] = system: M14 melanoma; conditions: 10 µM unless noted
[11] = system: HCT-15 colon; conditions: 10 µM
[12] = system: HT29 colon; conditions: 10 µM
[13] = system: SNB-75 CNS; conditions: 10 µM
[14] = system: SNB-19 CNS; conditions: 10 µM
[15] = system: U251 CNS; conditions: 10 µM
[16] = system: PC-3 prostate; conditions: 10 µM
[17] = system: UACC-62 melanoma; conditions: 10 µM
[18] = system: LOX IMVI melanoma; conditions: 10 µM
[19] = system: SK-MEL-28 melanoma; conditions: 10 µM
[20] = system: SK-MEL-5 melanoma; conditions: 10 µM

Measured: growth

Cc1cc(C)c(N2C(=O)CC(Sc3ccccc3N)C2=O)c(C)c1 (configuration not stated)
inactive: [1] 89.5% | [2] 47.4% | [3] 77.5% | [4] 83.1% | [5] 84.8% | [6] 80.7% | [7] 47.5% | [8] 88% | [9] 60.4% | [10] 60.3% | [11] 58% | [12] 66.2% | [13] 55.7% | [14] 83.1% | [15] 81.3% | [16] 68.4% | [17] 60.8% | [18] 69.9% | [19] 60.7%

O=C(NC(=S)Nc1ccccn1)c1ccccc1
inactive: [1] 96.2% | [2] 143% | [3] 82.6% | [4] 91.6% | [5] 103% | [6] 104% | [7] 104% | [8] 88.6% | [9] 110% | [10] 91.9% | [11] 100% | [12] 87.5% | [13] 74.8% | [14] 95.4% | [15] 94.9% | [16] 77.9% | [20] 93.3% | [17] 93.1% | [18] 94.9% | [19] 152%

COc1cccc(C(c2cc3c(cc2O)OCO3)N2CCOCC2)c1OC (configuration not stated)
inactive: [1] 109% | [2] 95.8% | [3] 99.2% | [4] 97.7% | [5] 103% | [6] 95.8% | [7] 99.7% | [8] 96.5% | [9] 98.4% | [10] 104% | [11] 97.4% | [12] 106% | [13] 91.2% | [14] 98.5% | [15] 101% | [16] 95.7% | [20] 99.1% | [17] 95.3% | [18] 97.3%

COc1ccc(N)c2c1C(=O)c1ccccc1C2=O
inactive: [1] 112% | [2] 98.9% | [3] 88.2% | [4] 95.5% | [5] 95.6% | [6] 104% | [7] 103% | [8] 101% | [9] 106% | [10] 117% | [11] 87.1% | [12] 93.6% | [13] 95.6% | [14] 101% | [15] 97.9% | [16] 89.6% | [17] 94.3% | [18] 104% | [19] 128%

CCOC(=O)[C@]1(Br)CC[C@@]1(Br)C(=O)OCC
inactive: [1] 120% | [2] 43.6% | [3] 75.4% | [4] 99.4% | [5] 111% | [6] 108% | [7] 108% | [8] 104% | [9] 80.8% | [10] 86.6% | [11] 89.2% | [12] 83.1% | [13] 92.4% | [14] 106% | [15] 98.3% | [16] 97.3% | [20] 103% | [17] 77.9% | [18] 82.5% | [19] 110%

CN(CC(=O)O)c1ccc(/C=C/c2ccnc3ccccc23)cc1
inactive: [1] 97.7% | [2] 50.5% | [3] 99.2% | [4] 66.8% | [5] 111% | [6] 90.1% | [7] 92.2% | [8] 90.3% | [9] 86.9% | [10] 90.3% | [11] 84.5% | [12] 88.6% | [13] 90.3% | [14] 87.9% | [15] 80.3% | [16] 71.2% | [20] 93% | [17] 72.3% | [18] 94.8% | [19] 100%

N#C/C(=C/N1C(=O)/C(=C/c2ccc([N+](=O)[O-])cc2)SC1=S)c1nc2ccccc2s1
inactive: [1] 104% | [2] 77.5% | [3] 111% | [4] 73.6% | [5] 96.8% | [6] 95% | [7] 86.8% | [8] 91.9% | [9] 96.5% | [10] 94.6% | [11] 95.6% | [12] 98.6% | [13] 84.5% | [14] 86.4% | [15] 69.4% | [16] 79.7% | [20] 63.5% | [17] 70.1% | [18] 88% | [19] 105%
